The values that follow come from the OligoGym collection.

Among the targets are PHF23; PHF15; PHF20; PHF19; PION; PKD2L1; PITPNM3; PKIG; PKIA; PKLR; PML; POLR3B; PPIP5K1; PQLC1; PRKAR1B; PRPS2; PRSS27; PSKH2; PTBP2; PYROXD1.
Holding throughout (assay): pooled miR-30 sensor sort-seq; sequence = guide strand
What all share (conditions): shRNA
Further: reference of the scale not given here.

For TAACATGTGATCAGATCCCATG, the sensor-assay potency score (higher = more potent) with PHF23 was -0.921.
Take TCTAACCCTCTCTAGGTCCTGC: in the assay with PHF15, the sensor-assay potency score (higher = more potent) worked out at 0.0914.
As to TAAACTTCTCTCGTTTATCAGG, the sensor-assay potency score (higher = more potent) in the assay with PHF20 was -1.02.
In the assay with PHF19, TTGTTCTTGACCTTCGCCAGGG came in with a sensor-assay potency score (higher = more potent) of 0.174.
In the assay with PION, TAGACTGAACTAAACTTGCAGC had a sensor-assay potency score (higher = more potent) of -0.224.
TTCTTTAGTAGACTGAACTAAA: the sensor-assay potency score (higher = more potent) with PION was -0.809.
As for TTGACTGTGCGGATTTGCCAGG, in the assay with PKD2L1, the sensor-assay potency score (higher = more potent) is -0.754.
Sequence TTCAAAGATCTCTGAATCCTGA yielded a sensor-assay potency score (higher = more potent) in the assay with PKD2L1 of 0.0945.
As for TAGACAGAGATGTCCTTCGTGG, in the assay with PITPNM3, the sensor-assay potency score (higher = more potent) was -0.052.
In turn, TGTCCGGTCACAGGAGATGAAG returned a sensor-assay potency score (higher = more potent) in the assay with PKIG of -2.03.
TACAGGAAGAATCATCATCTAG returned a sensor-assay potency score (higher = more potent) in the assay with PKIA of -0.916.
In the assay with PKD2L1, TAGTAATAAGCACTGGAGCTTG showed a sensor-assay potency score (higher = more potent) of -0.791.
Turning to TCACAGCCTCTGAGTCTCCCTG, the sensor-assay potency score (higher = more potent) with PKIG was -1.09.
On to TACTTGAATATCTTGATCCAGG, for which the sensor-assay potency score (higher = more potent) with PKD2L1 was -0.611.
Regarding ATGTCAGGGACCGCATTCCGAC, in the assay with PKIG, the sensor-assay potency score (higher = more potent) is -1.85.
Take TTGTTGAAGCTGATGTACTTGA: in the assay with PKD2L1, the sensor-assay potency score (higher = more potent) was -0.253.
In the assay with PKIG, TGGGGCGCTTCCCTCCACCTGT yielded a sensor-assay potency score (higher = more potent) of -1.57.
On the same count and under the same terms, as for TCAGGGACCGCATTCCGACGGC, the figure is -0.897; as for TTGCCAGCTTCCTTGTCTGGGG, -0.658; as for TCGAGTGCCAGCTCGCCCATGT, -1.07.
As to TATTGCATTTCTTCTACCTGTT, in the assay with PKIA, the sensor-assay potency score (higher = more potent) was found to be 0.0658.
In the assay with PKIA, TTTACTGGGTGAACACTTGAGC yielded a sensor-assay potency score (higher = more potent) of -0.0975.
Turning to TTCCTCACGCTCACAGCCTCTG, in the assay with PKIG, the sensor-assay potency score (higher = more potent) was -0.203.
TTGCTGAGACGCTTGCTGCTGG: the sensor-assay potency score (higher = more potent) with PITPNM3 was -0.433.
In turn, TTACAGTGTCTTGAAAGTGTAC showed a sensor-assay potency score (higher = more potent) with PKIG of -0.626.
The sequence TAGGTGTCACTTATCCTGGTGG showed a sensor-assay potency score (higher = more potent) with PKIG of -0.436.
The sequence TCATCATCTAGGTCGGAGCTAC came in with a sensor-assay potency score (higher = more potent) with PKIA of -0.746.
TTCAGGTGAGAGACAAGCGAGA came in with a sensor-assay potency score (higher = more potent) in the assay with PITPNM3 of -0.748.
With TAGTAGAAGATGAAGACGCAGA, in the assay with PKD2L1, the sensor-assay potency score (higher = more potent) is -0.533.
In turn, TTACGAAGCCACTTCTCCCGGG registered a sensor-assay potency score (higher = more potent) with PITPNM3 of -0.085.
For TTTGTTCTGTAGAACTTCGTTG, in the assay with PKIA, the sensor-assay potency score (higher = more potent) came to 0.16.
As for TAATTGGACACAGACTTTCAGG, the sensor-assay potency score (higher = more potent) with PKLR is -0.61.
On the same count and under the same terms, then TTGATCATCTCCTTGAGGCGCT, with 1.07.
ATCTTCTTCACCTTCTGTCTTG yielded a sensor-assay potency score (higher = more potent) with PKIA of -0.736.
The same measure, in the same setting: as for TAGAACTTCGTTGTGCATCTTC, the figure is 0.489.
As to TTCATCTTCAGGCTTCTTGGGT, the sensor-assay potency score (higher = more potent) with PKD2L1 is -0.0602.
Turning to TTGTTCTGTAGAACTTCGTTGT, the sensor-assay potency score (higher = more potent) with PKIA is 0.279.
TCTTGTTGATATCAAGACCTGC: the sensor-assay potency score (higher = more potent) with PKIA is -0.396.
On the same count and under the same terms, then TTCAAGGCTAATTCATTGCTGT, with 0.0225.
As for TAACATCTTGTGGTTACAGTGT, the sensor-assay potency score (higher = more potent) with PKIG was -0.118.
In the case of TTGAATATCTTGATCCAGGCGA, in the assay with PKD2L1, the sensor-assay potency score (higher = more potent) turned out to be 0.38.
For the sequence TTTAACATGATAATGAGCAGGT, the sensor-assay potency score (higher = more potent) with PKIA was 0.937.
For the sequence TTGTTGTACTGTGTCTGCCAGA, the sensor-assay potency score (higher = more potent) in the assay with PKD2L1 was -0.963.
Sequence TAACATGATAATGAGCAGGTTC registered a sensor-assay potency score (higher = more potent) in the assay with PKIA of 0.186.
As for TTGATTGTCAGCTCTCTCCATA, the sensor-assay potency score (higher = more potent) with PKIG was -0.293.
ATGGACTTTGCTAAGTCTCTTT: the sensor-assay potency score (higher = more potent) with PKLR is -0.987.
TCGTGCTTGAGGAACCACTGGT registered a sensor-assay potency score (higher = more potent) with PML of 0.0745.
In the case of TTGACAATTATGTAGGGTCTGC, the sensor-assay potency score (higher = more potent) in the assay with POLR3B is -0.266.
Consider TAAAGCATGATGACAATCTGGG, for which the sensor-assay potency score (higher = more potent) with PPIP5K1 is 0.285.
TTCTTCATCCTTGCTATCTGCA showed a sensor-assay potency score (higher = more potent) with PQLC1 of -0.201.
In turn, TTCCTCTTGAGGATCTCAGAGC had a sensor-assay potency score (higher = more potent) with PRKAR1B of -0.844.
On to TATTTATTCTGGAAATAGCTGG, for which the sensor-assay potency score (higher = more potent) with PRPS2 is -0.496.
On the same count and under the same terms, as for TTAGCATATACAAAGATCTGAT, the figure is -0.612.
Regarding TAGAGCAGGTTGCACTTGGGTG, the sensor-assay potency score (higher = more potent) with PRSS27 is -0.65.
The same measure, in the same setting: then TTGGTAGCCAAACTCGGTGTCT, with -0.152.
AAATTTTCGACTCTTCACCTGG: in the assay with PSKH2, the sensor-assay potency score (higher = more potent) turned out to be 0.215.
On the same count and under the same terms, then TAGTTTGTCTATAAAGTCCTTC, with -0.109.
In turn, TTGGCTGTAACTACCATGCTGC registered a sensor-assay potency score (higher = more potent) in the assay with PTBP2 of -0.376.
As to TGATTGTTCTTCAACATCGAAT, in the assay with PYROXD1, the sensor-assay potency score (higher = more potent) is -0.94.
The same measure, in the same setting: then TAGAGTCTCCTGAACTCGCTGC, with 0.751.
